“And” between values parts separate entries of the source, which are not always exact repeats. Equal entries are not always repeated. Hit rate of the full screen: of about 310,000 compounds, about 1,200 (0.39%) were called active. No rule for the calls is given here. Not all results are given here. Results with a measured potency or affinity are listed apart.
Target: Large T antigen (Simian virus 40) (UniProt P03070)
Test: SV40 large T antigen inhibitors, biochemical (AID 1903)
Conditions: SV40 large T antigen ATPase/helicase inhibition assay; at 20 µM; hits give high values

Chain of Large T antigen (Simian virus 40) (P03070 whole entry, looked up): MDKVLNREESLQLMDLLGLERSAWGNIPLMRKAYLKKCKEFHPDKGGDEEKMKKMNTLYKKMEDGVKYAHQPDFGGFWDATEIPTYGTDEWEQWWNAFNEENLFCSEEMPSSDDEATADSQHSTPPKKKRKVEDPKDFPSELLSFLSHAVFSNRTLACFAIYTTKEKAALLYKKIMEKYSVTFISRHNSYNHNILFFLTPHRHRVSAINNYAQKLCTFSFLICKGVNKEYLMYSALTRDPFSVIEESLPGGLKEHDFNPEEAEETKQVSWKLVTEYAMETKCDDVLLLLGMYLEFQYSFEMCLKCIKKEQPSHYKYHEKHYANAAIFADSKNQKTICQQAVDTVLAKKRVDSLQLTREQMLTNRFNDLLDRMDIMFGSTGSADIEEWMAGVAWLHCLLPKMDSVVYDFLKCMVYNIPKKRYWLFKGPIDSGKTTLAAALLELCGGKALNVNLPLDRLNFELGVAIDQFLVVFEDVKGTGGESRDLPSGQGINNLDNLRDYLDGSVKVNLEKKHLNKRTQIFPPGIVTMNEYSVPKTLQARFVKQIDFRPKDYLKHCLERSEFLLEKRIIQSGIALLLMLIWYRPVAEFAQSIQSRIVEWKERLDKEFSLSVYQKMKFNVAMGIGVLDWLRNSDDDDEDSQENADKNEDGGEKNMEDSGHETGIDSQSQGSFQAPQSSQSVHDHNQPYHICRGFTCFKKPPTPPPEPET

inhibition, inactive:
Cc1ccc(N(C(=O)CNC(=O)c2ccco2)C(C(=O)NCC2CCCO2)c2ccccc2)c(C)c1 (stereo not drawn) 18.4%, CCN(CC)S(=O)(=O)c1ccc(Nc2nc3ccccc3n3nnnc23)cc1 -2.08%, N#CC1=C(S)N(c2ccccc2)C(c2ccc(-c3cccc(Cl)c3)o2)NC1=O (stereo not drawn) 34.4%, N#CC1=C(S)N(c2ccccc2)C(c2ccc(-c3cc(Cl)ccc3Cl)o2)NC1=O (stereo not drawn) 33.3%, Cc1cccc(N(CC(=O)N2CCCC2)S(C)(=O)=O)c1 7.43%, CSc1ccccc1NC(=O)CN(C)Cc1cccc(Cl)c1 8.82%, COc1ccc(C(=O)/C=C(\C)Nc2ccc3c(c2)OCO3)cc1 5.13%, COc1ccc(N/C(C)=C/C(=O)c2ccccc2)cc1 9.38%, CCCc1nc(C(C)(C)O)c(C(=O)O)n1Cc1ccc(-c2ccccc2-c2nn[nH]n2)cc1 -1.62% and 6.85%, Cc1c(/C=N/NC(=O)c2cccs2)c2ccccc2n1Cc1ccccc1Cl 14.4%, CN(Cc1ccccc1F)C(=O)c1sccc1-c1ccccc1 20%, CCOC(=O)Cc1csc(NC(=O)NC2(C(F)(F)F)Oc3ccccc3O2)n1 31.1%, CC(C)CNC(=O)NC1(C(F)(F)F)Oc2ccccc2O1 3.66%, O=C(Nc1ccc2c(c1)CCCN2C(=O)c1cccs1)c1c(F)cccc1Cl 13.1%, Cc1c2ccccc2cc[n+]1CCCS(=O)(=O)[O-] 7.97%, CCC(=S)/C=C1\Sc2ccc3ccccc3c2N1CCCS(=O)(=O)O 18.3%, COC(=O)[C@@H](NC(=O)NCc1ccccc1F)C(C)C -2.59%, COc1ccc(C(=O)N2CCN(S(=O)(=O)c3cc(Cl)ccc3OC)CC2)cc1 5.04%, Cc1nn(C)c(C)c1NC(=O)CSc1nc(-c2ccccc2Cl)nc2c1cnn2-c1ccccc1 8.57%, COc1cc(/C=N/NC(=O)/C(=C/c2ccccc2)CCO)ccc1O 29.2%, COc1ccc(/C=N/NC(=O)/C(=C/c2ccccc2)CCO)cc1 2.79%, O=C(COc1ccc(N2CC(C(=O)O)CC2=O)cc1)Nc1cccc(C(F)(F)F)c1 (stereo not drawn) -0.75%, COc1ccc(/C=N/NC(=O)CNc2n[nH]c(=O)[nH]c2=O)cc1OC 0.71%, CCOc1cc(/C=N/NC(=O)COc2nc(C)cc(COC)c2C#N)ccc1O 25.5%, COc1ccc(/C=N/NC(=O)CCc2ccccc2)cc1O 29.5%, CCOc1cc(/C=N/NC(=O)C(=O)N2CCCC2)ccc1O 29.3%, COc1cc(/C=N\NC(=O)CNC(=O)C(c2ccccc2)c2ccccc2)ccc1O 33.5%, COc1ccc(/C=N/NC(=O)CCc2n[nH]c(=O)[nH]c2=O)cc1OC 9.55%, Cc1cccc(N2CCN(S(=O)(=O)c3ccc4c(c3)CC(C)N4C(=O)C3CC3)CC2)c1C (stereo not drawn) 4.4%, Cc1cc(OCC(=O)NC2CC2)c2c(C)c(C)c(=O)oc2c1 20.6%, O=C(CN1CCOCC1)Nc1cccc(C(F)(F)F)c1 16.1%, COc1cc(Cl)c(C)cc1NC(=O)CCCn1c(=O)oc2ccccc21 4.1%, O=C(CN1CCOCC1)NNC(=S)Nc1ccccc1 4.41%, CN(CC(=O)Nc1cccc(F)c1)C(=O)c1cccc(S(=O)(=O)N2CCN(c3ccccc3)CC2)c1 6.82%, Cc1ccc(NC2=C([N+](=O)[O-])CS(=O)(=O)C2)cc1 2.4%, O=[N+]([O-])C1=C(Nc2cccc3ccccc23)CS(=O)(=O)C1 0.61%, Cc1ccc(/C=C2/NC(=O)N(Cc3ccccc3)C2=O)o1 9.41%, O=C1/C(=C/c2cccnc2)SC(=S)N1c1ccc(F)cc1 21.6%, O=C1N/C(=C/c2ccc(N3CCOCC3)cc2)C(=O)N1Cc1ccc(F)cc1 3.08%, O=C1/C(=C\c2cccnc2)SC(=S)N1c1ccc(F)cc1 9.19%, COc1ccc(CN2C(=O)c3ccccc3C2=O)cc1 5.14%, O=C1N/C(=C\c2ccsc2)C(=O)N1Cc1ccc(F)cc1 5.82%, COC(=O)C1=C(C)N(Cc2ccc(OC)cc2)C(=O)/C1=C\c1ccco1 10.5%, Cc1ccc(/C=C2/NC(=O)N(Cc3ccc(Br)cc3)C2=O)o1 9.48%, COc1cccc(C(=O)COc2ccc(NC(=O)c3cccs3)cc2)c1 -1.46%, Cc1nn(-c2ccccc2)c(N)c1N=Nc1ccc(Cl)cc1 5.29%, CC(=O)NCCCc1nc2ccccc2n1Cc1cc(C)ccc1C 2.29%, O=C(CN1C(=O)/C(=C/c2ccccc2Cl)SC1=S)NC1CCS(=O)(=O)C1 (stereo not drawn) 14.6%, O=C(CN1C(=O)S/C(=C\c2cccs2)C1=O)Nc1ccc(C(=O)O)c(O)c1 13.4%, O=C(CN1C(=O)/C(=C/c2ccccc2)SC1=S)NC1CCS(=O)(=O)C1 (stereo not drawn) 15.6%, O=C(CCCN1C(=O)/C(=C/c2ccccc2)SC1=S)Nc1ccc(C(=O)O)c(O)c1 11.4%, O=C(CCCN1C(=O)/C(=C\c2ccccc2)SC1=S)Nc1ccc(O)cc1C(=O)O 11.7%, O=C(CCCN1C(=O)/C(=C\c2ccco2)SC1=S)Nc1ccc(O)cc1C(=O)O 83.1%, COc1ccccc1/C=C1\SC(=S)N(CCC(=O)Nc2ccc(C(=O)O)c(O)c2)C1=O 22.1%, O=C(CCN1C(=O)/C(=C/c2cccs2)SC1=S)Nc1ccc(C(=O)O)c(O)c1 35%, COC(=O)COc1ccc2occ(C(C)=O)c2c1 -0.85%, COC(=O)c1[nH]c2ccc(F)cc2c1NC(=O)Nc1ccc(OC)cc1 11.4%, CN1CCN(C(=O)CSc2nnc(COc3ccccc3)o2)CC1 6.15%, Cc1ccc2oc3nc(C)c(C(=O)Nc4cccc(C(F)(F)F)c4)cc3c(=O)c2c1 2.24%, Clc1ccc(/C=N/N2CCCCC2)cc1 5.46%, Cc1cc(NC(=O)C(=O)c2c(C)[nH]c3ccccc23)no1 3.99%, CCOc1ccc2nc(NC(=O)CC3Oc4ccccc4NC3=O)sc2c1 (stereo not drawn) 7.51%, O=C(COC(=O)c1ccccc1SCC(=O)N1CCCC1)NC1CCCCC1 7.38%, CC1(C)CC(=O)C/C(=N/NC(=O)COc2ccc3ccccc3c2Br)C1 8.99%, C/C(CC(=O)Nc1ccc2c(c1)OCCO2)=N\NC(=O)Cc1ccccc1 9.69%, CC(C(=O)Nc1ccc(O)cc1C(=O)O)N1C(=O)/C(=C\c2cccs2)SC1=S (stereo not drawn) 38.1%, O=C(CCCN1C(=O)/C(=C\c2ccco2)SC1=S)Nc1ccc2ccccc2c1 18.2%, CCN(C(=O)C(C)N1C(=O)/C(=C/c2ccco2)SC1=S)C1CCS(=O)(=O)C1 (stereo not drawn) 33.8%, O=C(CCCN1C(=O)/C(=C/c2cccs2)SC1=S)Nc1ccc(O)c(C(=O)O)c1 29.5%, Cc1ccc2nc(N3CCN(c4ccccc4)CC3)c(C=O)c(=O)n2c1 3.59%, CCn1cc(S(=O)(=O)CC(=O)N2CCc3ccccc32)c2ccccc21 16.3%, COCC(C)n1c(SCc2nc(N)nc(Nc3ccccc3C)n2)nc2ccccc2c1=O (stereo not drawn) 23%, COc1cccc(/C=C2/C(=O)NN(c3ccccc3)C2=O)c1 26.6%, COc1cccc(NCc2ccc([N+](=O)[O-])s2)c1 20.9%, COc1cccc(/C=C2\C(=O)N(c3cccc(C)c3)C(=O)c3ccccc32)c1 11%, COc1cccc(N2C(=O)/C(=C\c3cccs3)NC2=S)c1 24%, COc1ccc(NC(=O)CCNC(=O)c2ccco2)cc1OC 0.95%, O=C(O)C1CCCN1C(=O)Nc1ccccc1 (stereo not drawn) 4.07%, CN1CCN(CC(=O)O)CC1 17.9%, COc1ccc2c(c1)[nH]c1c(=O)n(CCC3=CCCCC3)cnc12 9.61%, CCOC(=O)N1CCC(Nc2ccc(N3C(=O)C4CCCCC4C3=O)cc2[N+](=O)[O-])CC1 (stereo not drawn) 10.6%, COc1ccc(C(=O)CCc2ccccc2)c(O)c1 7.01%, COC(=O)CCc1ccc(O)cc1 4.8%, Cc1ccsc1CNC(=O)c1c(-c2ccccc2)noc1C 2.94%, O=C1CNC(=S)N1CCc1ccc(Cl)cc1 6.29%, O=C1CNC(=S)N1CCCc1ccccc1 5.18%, COc1ccc(-c2cc(C(F)(F)F)nc(SCC(=O)NCCCN3CCOCC3)n2)cc1 9.25%, CN1C(=O)NC(c2ccc(O)cc2)C2=C1CN(c1ccccc1)C2=O (stereo not drawn) 6.82%, Cc1ccc(N2CC3=C(C2=O)C(c2ccccc2)NC(=O)N3C)cc1 (stereo not drawn) 5.38%, CSc1nnc2n(-c3ccc(C)cc3)c(=O)c3c4c(sc3n12)COC(C(C)C)C4 (stereo not drawn) 10.7%, Cc1nnc2n(-c3ccccc3)c(=O)c3c4c(sc3n12)COC(C(C)C)C4 (stereo not drawn) 5.27%, Cc1nnc2n(Cc3ccccc3)c(=O)c3c4c(sc3n12)COC(C(C)C)C4 (stereo not drawn) 7.22%, CN1CCc2c(sc3c2c(=O)n(-c2ccccc2)c2n[nH]c(=S)n32)C1 25.6%
